Results: PubChem BioAssay AID434961 (Broad Institute, 2010)
Among all 7,700 compounds or so, about 15 (0.2%) were called active. Not shown: some 6% with an inconclusive outcome.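 Rule for the calls: active = more than half of replicate wells with inhibition above about 18% (limit read from the data, passing the limit was not always enough); inconclusive = exactly half of replicate wells above that limit; inactive = fewer than half of replicates above it.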 The entries come from a sample that favours actives as a whole.

Target: Regulator of chromosome condensation (Homo sapiens) + GTP-binding nuclear protein Ran (Homo sapiens) + Importin subunit beta-1 (Homo sapiens) (UniProt P18754+P62826+Q14974)
Test: inhibitors of Ran–importin-beta complex formation, primary screen, biochemical, CFP-Ran/YFP-importin-beta FRET, RCC1, cell-free (AID 434961);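 note: 0% = DMSO wells and 100% inhibition = RanGDP control wells on each plate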
Settings: stronger effect = higher value, concentration not given here

inhibition, inactive:
C[C@@H]1CCCCO[C@H](CN(C)C(=O)CCCN(C)C)[C@@H](C)CN([C@H](C)CO)C(=O)c2cc(NS(=O)(=O)c3cccs3)ccc2O1 -2.86%
C[C@H](CO)N1C[C@H](C)[C@H](CN(C)Cc2ccc3c(c2)OCO3)Oc2c(NC(=O)c3ccncc3)cccc2C1=O -1.01%
C[C@@H]1CN([C@@H](C)CO)C(=O)Cc2cc(NS(=O)(=O)c3cn(C)cn3)ccc2O[C@@H]1CN(C)C(=O)Nc1ccc(F)cc1 -4.41%
COc1ccc(S(=O)(=O)N(C)C[C@@H]2Oc3c(NC(=O)c4ccncc4)cccc3C(=O)N([C@@H](C)CO)C[C@H]2C)cc1 -7.21%
C[C@@H]1CCCCO[C@@H](CN(C)C(=O)CCCN(C)C)[C@H](C)CN([C@@H](C)CO)C(=O)c2cc(N(C)C)ccc2O1 1.1%
C[C@H]1CCCCO[C@H](CN(C)Cc2ccc3c(c2)OCO3)[C@@H](C)CN([C@@H](C)CO)C(=O)c2cc(NC(=O)CCCN(C)C)ccc2O1 -3.94%
C[C@@H]1CN([C@H](C)CO)C(=O)c2cccc(NS(=O)(=O)c3cn(C)cn3)c2O[C@H]1CN(C)C -0.231%
C[C@@H]1CCCCO[C@@H](CN(C)C(=O)c2ccncc2)[C@@H](C)CN([C@@H](C)CO)C(=O)c2cc(NS(=O)(=O)c3cccs3)ccc2O1 -2.75%
C[C@H](CO)N1C[C@H](C)[C@H](CN(C)C)Oc2c(NC(=O)Nc3ccc(C(F)(F)F)cc3)cccc2C1=O -2.27%
C[C@@H]1CN([C@@H](C)CO)C(=O)c2cccc(NC(=O)c3cnccn3)c2O[C@H]1CN(C)C(=O)NC1CCCCC1 0.00388%
Cc1noc(C)c1S(=O)(=O)Nc1cccc2c1O[C@@H](CN(C)Cc1ccc(C(F)(F)F)cc1)[C@@H](C)CN([C@@H](C)CO)C2=O -1.54%
C[C@@H]1CCCCO[C@@H](CN(C)S(=O)(=O)c2ccc(F)cc2)[C@@H](C)CN([C@@H](C)CO)C(=O)c2cc(NC(=O)C3CCCCC3)ccc2O1 2.57%
C[C@H]1CN([C@@H](C)CO)C(=O)c2cccc(NS(=O)(=O)c3ccc(Cl)cc3)c2O[C@H]1CN(C)S(=O)(=O)c1cn(C)cn1 -0.913%
C[C@H]1CCCCO[C@@H](CN(C)Cc2ccncc2)[C@@H](C)CN([C@@H](C)CO)C(=O)c2cc(N(C)C)ccc2O1 1.7%
Cc1noc(C)c1NC(=O)N(C)C[C@@H]1OCCCC[C@@H](C)Oc2ccc(NC(=O)Cc3ccccc3)cc2C(=O)N([C@@H](C)CO)C[C@@H]1C 4.99%
